Sampled rows, rich in hits. Any-hit rate of the full collection: about 4.6%.
D1 ag: Allosteric Agonists of the Human D1 Dopamine Receptor: qHTS; activation, % at 2 µM; HEK293 T-REx D1 cells, calcium flux, agonist mode; 360,000 tested, 1% active; in the data active = activation above about 30%; note: 0% is about no effect
Target sequence (P21728 whole entry, looked up): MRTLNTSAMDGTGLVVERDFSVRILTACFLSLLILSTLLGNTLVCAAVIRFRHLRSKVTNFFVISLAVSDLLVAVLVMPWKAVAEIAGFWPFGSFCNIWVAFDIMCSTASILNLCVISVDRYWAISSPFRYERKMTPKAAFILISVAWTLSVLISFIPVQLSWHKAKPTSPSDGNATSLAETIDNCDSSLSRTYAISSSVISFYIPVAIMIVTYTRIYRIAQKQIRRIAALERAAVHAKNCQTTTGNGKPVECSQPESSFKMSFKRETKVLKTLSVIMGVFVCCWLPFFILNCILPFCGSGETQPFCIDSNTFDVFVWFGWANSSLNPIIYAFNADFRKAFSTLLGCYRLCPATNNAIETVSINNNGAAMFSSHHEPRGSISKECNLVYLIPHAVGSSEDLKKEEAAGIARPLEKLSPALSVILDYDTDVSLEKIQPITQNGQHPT
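Inducible HEK293 T-REx D1 cells, force-coupled to calcium signalling, were plated at 4000 cells/well with tetracycline and held overnight at 30 C. After no-wash calcium dye loading, compound-evoked calcium rise over 180 s flagged agonists.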
D1 potentiator: Potentiators of Human D1 Dopamine Receptor: qHTS; D(1A) dopamine receptor (Homo sapiens), P21728; HEK293 TREx D1 cells, calcium flux, dopamine EC20 potentiation; potentiation, % at 10 µM; 360,000 tested, 0.036% active; AID 504651, 2011; in the data active = potentiation above about 30%; note: 0% is about no effect
TRHR agonist-1: qHTS for Small Molecule Agonists and Allosteric Enhancers of Human TRH Receptor: Primary Screen for Agonists; Thyrotropin-releasing hormone receptor (Homo sapiens), P34981; TRHR cells, calcium flux fluo-8, FDSS agonist mode; activation, % at 2 µM; 360,000 tested, 0.18% active; AID 493084, 2011; in the data active = activation above about 30%; note: 0% is about no effect
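Agonist-mode FDSS calcium read (Ex 480/Em 530, 1 s cycles) in 1536-well TRHR cells with fluo-8 dye, after 10-cycle baseline and 23 nL compound addition; TRH at EC20 (10 nM final) added afterwards for the enhancer phase.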
D1 antagonist: Antagonist of Human D 1 Dopamine Receptor: qHTS | D(1A) dopamine receptor (Homo sapiens), P21728 | HEK293 TREx D1 cells, calcium flux, dopamine EC80; active compounds read low | activity change, negative = inhibition, % at 10 µM | 360,000 tested, 3.2% active | AID 504652, 2011; in the data active = activity change below about -30%; note: % is set by controls: 0 for no effect and ±100 for the full control effect
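Antagonism measured as reduced calcium response to an EC80 dopamine addition following 180 s compound pre-read; cells were inducible HEK293 Trex D1 plated overnight at 30 C, read kinetically at 1 cycle/sec.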
TRHR enhancer-1: qHTS for Small Molecule Agonists and Allosteric Enhancers of Human TRH Receptor: Primary Screen for Enhancers. Thyrotropin-releasing hormone receptor (Homo sapiens), P34981. TRHR cells, fluo-8 calcium fluorescence, EC20 TRH enhancement. enhancement, % at 2 µM. 360,000 tested, 0.66% active. AID 493056, 2011; in the data active = enhancement above about 30%; note: 0% is about no effect
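TRHR-expressing cells loaded with fluo-8 calcium dye were read kinetically (ex 480/em 530) during compound addition, then stimulated with an EC20 of TRH (10 nM final). Enhancement of the Gq-mediated intracellular calcium response was scored.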
TRHR enhancer-2: qHTS for Small Molecule Agonists and Allosteric Enhancers of Human TRH Receptor: Confirmation Screen for Enhancers. AID 493076, 2011. shares compounds with TRHR enhancer-1. activity change, negative = inhibition, % at 46.1 µM. TRH receptor cell assay, enhancer confirmation qHTS. 970 tested, under 10 active;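 note: compound effect scored on response to added TRH at EC20 of 10 nM; 0% is about no effect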
TRHR agonist-2: qHTS for Small Molecule Agonists and Allosteric Enhancers of Human TRH Receptor: Confirmation Screen for Agonists. shares compounds with TRHR enhancer-1. AID 493078, 2011. TRHR-expressing cells, agonist activation read-out. 970 tested, 8% active. Potency, µM (highest dose often 46.1 µM), for inactives: at the top dose activation, most hits filed as activators; note: potency is the fitted concentration of half-maximal effect; 0% is about no effect; nearly all actives have a fitted effect of over 75% in size
The depositor's hits bear a star; u = inconclusive; x = no result shown. Unless noted, calls come from the whole dose curve; as a rule, active = well fitted curve in the direction sought with a large enough effect; inconclusive = small, poorly fitted or top-dose-only effect, or another doubt; inactive = no such curve, though single readings can be large; an effect the other way counts as inactive or inconclusive.

SMILES	D1 ag	D1 potentiator	TRHR agonist-1	D1 antagonist	TRHR enhancer-1	TRHR enhancer-2	TRHR agonist-2
COc1cccc(NC(=O)CSc2nc3ccc(NC(=O)c4cccs4)cc3s2)c1	10	-2	1	-12	-1	x	x
CCOc1ccc(Nc2ccc(N3C(=O)CCC3=O)cc2[N+](=O)[O-])cc1	0	1	0	6	48*	-10	5%
O=C(NNC(=O)c1nn(-c2ccc(F)cc2)ccc1=O)c1ccc(C(F)(F)F)cc1	1	-2	-1	-1	45*	-7	2%
COc1ccc(NC(=O)c2c(NCc3cccs3)sc3c2CCCCC3)cc1	3	1	1	-6	-2	x	x
O=C(CC1SC(=Nc2ccc(O)cc2)NC1=O)Nc1ccccc1 (stereo unspecified)	1	0	0	-5	53*	-3	0%
NS(=O)(=O)c1ccc(CCNC(=O)C2CCC(Cn3c(=S)[nH]c4ccccc4c3=O)CC2)cc1 (stereo unspecified)	2	0	-1	-18	41*	3	-1%
CCCCCn1nc(-c2ccccc2)c2nc3ccccc3nc21	37*	7	26	21	10	2	16µM*
Cc1ccc(OCC(=O)Nc2ccc(N3CCCC3)cc2)cc1C	0	-10	0	8	2	x	x
COc1ccc(S(=O)(=O)Nc2ccc3c(c2)CCC3)cc1	5	-4	-1	-7	-4	x	x
CCc1cccc2sc(NC(=O)C3CC3)nc12	2	-10	0	4	42*	0	u
COc1ccc(C(=O)NCc2nnc(SCC(=O)N3CCc4ccccc43)n2Cc2ccccc2)cc1	3	-2	0	-30*	10	x	x
CC(C)Nc1ncnc2c1cnn2-c1ccc(Cl)cc1	0	-8	2	-21	55*	-6	1%
COc1ccc(C(=O)C2CCN(C(=O)c3ccco3)CC2)cc1	4	-5	0	-40*	49*	u	7%
COc1ccc(C(=O)Oc2ccc(/C=N/NC(=O)c3ccccc3OC)cc2[N+](=O)[O-])cc1	2	-6	0	3	51*	-3	2%
COc1ccc(-c2cc(C(=O)Nc3cc(C(F)(F)F)ccc3Cl)no2)cc1	0	0	1	-15	2	x	x
Cc1ccc(CNC(=O)C(=O)NCC(c2ccco2)S(=O)(=O)c2ccccc2)cc1 (stereo unspecified)	3	0	0	2	-2	x	x
CCOc1cc(-c2ccc(OC(=O)c3ccc(Cl)cc3)c(OC)c2)cc(=O)c2c(C)oc(C)c12	0	1	1	-2	-2	x	x
COc1ccc(C(=O)NCc2nnnn2-c2ccc(C)c(C)c2)cc1	0	-2	-1	-2	68*	-3	0%
Cc1cccc(OCC(=O)NNC(=O)c2cc3ccccc3oc2=O)c1	3	-7	0	-4	10	x	x
Cc1ccccc1NC(=O)CSc1nc(N)c(C#N)c(-c2cccs2)c1C#N	7	0	2	-9	1	x	x
CN(CCOc1ccccc1)C(=O)c1cc(S(=O)(=O)N2CCOCC2)ccc1Cl	0	-7	0	-19	-2	x	x
O=C(NCc1cccs1)c1cccnc1C(=O)O	2	0	51*	-8	7	-2	-1%
Cc1ccc(CSc2nc3cccnc3n2Cc2ccc(C(=O)NCc3ccco3)cc2)cc1	-1	3	0	11	-5	x	x
COc1ccc(N(CC(=O)Nc2cccc(C(C)=O)c2)S(C)(=O)=O)cc1OC	1	6	1	-6	53*	-8	0%
COc1ccc(-n2ncc3c(N(C)C4CCCCC4)ncnc32)cc1	4	1	1	-17	-14	x	x
SMILES	D1 ag	D1 potentiator	TRHR agonist-1	D1 antagonist	TRHR enhancer-1	TRHR enhancer-2	TRHR agonist-2
CC(C)C(=O)Nc1nnc(NC(=S)Nc2ccccc2)s1	3	11	0	-7	50*	-3	1%
O=C(NCCc1ccccc1)c1cccc(S(=O)(=O)NCc2ccccc2)c1	4	-3	1	1	0	x	x
O=C(O)C1CC=CCC1C(=O)NCCCN1CCCC1=O (stereo unspecified)	4	2	0	-14	45*	1	-1%
CCc1ccc(NC(=O)c2cnn(-c3c(C)cccc3C)c2C2CCNCC2)cc1	4	-6	4	4	-3	x	x
COc1ccc(C2(C(=O)NC(C)C)CCCC2)cc1OC	2	7	0	-12	52*	-5	0%
Cc1c(NS(=O)(=O)c2ccc3c(c2)n(C)c(=O)n3C)c(=O)n(-c2ccccc2)n1C	0	0	0	4	5	x	x
O=C(N/N=C/c1ccc(N2CCOCC2)c([N+](=O)[O-])c1)c1ccc(F)cc1	-1	-1	0	x	100*	7	2%
Cc1nn(CC(=O)N2CCN(c3ccccc3)CC2)c(=O)c2cc3cc(F)ccc3n12	2	-5	0	-2	-6	x	x
CC1CCCN(CCOCCOc2ccc(Cl)cc2Br)C1 (stereo unspecified)	28	-9	15	-27	-14	x	x
CCCCc1cc(=O)oc2cc(OCC(=O)N(CC)CC)c(Cl)cc12	3	-8	0	5	66*	-5	0%
Cc1ccc(-n2nc(C)c3c(C(=O)NCc4ccc(F)cc4)cc(C)nc32)cc1	4	-1	1	7	-3	x	x
O=C(/C=C/c1cn(CC(O)CN2CCCCC2)c2ccccc12)c1cccs1 (stereo unspecified)	46*	-7	36*	0	7	5	u
[2H]C([2H])(CCOS(N)(=O)=O)c1ccccc1	1	-1	0	5	44*	2	u
CCCNC(=O)c1nc(C)n(-c2cc(Cl)ccc2Cl)n1	2	-4	0	-9	64*	1	1%

Source: PubChem BioAssay (National Center for Advancing Translational Sciences (NCATS))
